Several values for one entry are separate records, joined by “and”; a condition that tells them apart may be missing. Identical values can stand only once. Results filed as inconclusive are left out. Some compounds were tested as several samples or in several runs, with calls that do not always agree. Activity calls are given as the source filed them. Rule for the calls: active = hit-call score of the fitted dose curve at least 0.9, where 1 is the maximum; inconclusive = response in the unintended direction; inactive = score below 0.9.

Sequence of human Dopamine Transporter (DAT), SLC6A3 (gene 6531) (Q01959 whole entry, looked up): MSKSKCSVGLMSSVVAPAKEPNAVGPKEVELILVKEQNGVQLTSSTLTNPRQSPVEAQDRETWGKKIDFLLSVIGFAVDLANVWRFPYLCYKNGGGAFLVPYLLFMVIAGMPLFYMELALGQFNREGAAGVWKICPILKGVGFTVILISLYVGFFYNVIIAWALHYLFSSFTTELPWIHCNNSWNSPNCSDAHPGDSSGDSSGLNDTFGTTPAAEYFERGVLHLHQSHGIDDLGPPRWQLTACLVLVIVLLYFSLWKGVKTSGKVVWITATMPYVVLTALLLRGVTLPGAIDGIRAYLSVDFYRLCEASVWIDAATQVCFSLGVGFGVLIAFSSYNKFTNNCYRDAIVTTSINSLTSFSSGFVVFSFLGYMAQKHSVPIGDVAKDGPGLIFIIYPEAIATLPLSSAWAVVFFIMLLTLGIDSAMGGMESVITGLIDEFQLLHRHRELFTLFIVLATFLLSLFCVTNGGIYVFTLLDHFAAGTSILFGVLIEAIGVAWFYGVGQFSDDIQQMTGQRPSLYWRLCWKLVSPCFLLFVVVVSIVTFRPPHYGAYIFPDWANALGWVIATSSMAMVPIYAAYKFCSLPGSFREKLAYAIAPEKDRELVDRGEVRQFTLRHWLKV
Sequence of Retinoic acid receptor alpha (Homo sapiens) (P10276 whole entry, looked up): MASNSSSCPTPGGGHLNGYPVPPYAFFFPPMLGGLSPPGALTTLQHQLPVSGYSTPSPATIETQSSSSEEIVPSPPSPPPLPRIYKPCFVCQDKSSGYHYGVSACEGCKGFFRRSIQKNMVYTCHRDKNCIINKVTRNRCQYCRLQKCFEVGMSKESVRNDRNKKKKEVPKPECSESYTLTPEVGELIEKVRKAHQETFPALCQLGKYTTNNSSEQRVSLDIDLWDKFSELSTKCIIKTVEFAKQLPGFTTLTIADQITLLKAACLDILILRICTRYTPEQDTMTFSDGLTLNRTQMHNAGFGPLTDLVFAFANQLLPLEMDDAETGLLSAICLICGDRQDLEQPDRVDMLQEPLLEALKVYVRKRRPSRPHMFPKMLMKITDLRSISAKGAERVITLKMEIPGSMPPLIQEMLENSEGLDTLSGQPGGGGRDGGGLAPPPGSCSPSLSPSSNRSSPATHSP
Sequence of mouse Estrogen Receptor alpha (Era), Esr1 (gene 13982) (P19785 whole entry, looked up): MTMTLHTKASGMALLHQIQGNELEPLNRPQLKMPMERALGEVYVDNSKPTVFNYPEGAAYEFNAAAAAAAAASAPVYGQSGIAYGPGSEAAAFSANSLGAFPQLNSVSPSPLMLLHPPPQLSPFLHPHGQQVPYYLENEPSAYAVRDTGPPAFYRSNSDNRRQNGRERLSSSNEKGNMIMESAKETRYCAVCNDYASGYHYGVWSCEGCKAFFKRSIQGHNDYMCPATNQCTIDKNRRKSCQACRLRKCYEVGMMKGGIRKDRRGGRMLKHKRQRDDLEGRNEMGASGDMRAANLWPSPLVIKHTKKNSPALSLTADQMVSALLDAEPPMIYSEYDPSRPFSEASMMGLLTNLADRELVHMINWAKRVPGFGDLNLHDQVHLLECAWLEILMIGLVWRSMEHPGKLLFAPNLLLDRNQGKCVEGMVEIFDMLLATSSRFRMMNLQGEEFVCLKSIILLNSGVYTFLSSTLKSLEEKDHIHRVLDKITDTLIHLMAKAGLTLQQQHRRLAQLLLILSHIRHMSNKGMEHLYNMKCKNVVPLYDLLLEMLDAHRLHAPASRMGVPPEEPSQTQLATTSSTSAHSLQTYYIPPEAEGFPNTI
Sequence of human Norepinephrine Transporter (NET), SLC6A2 (gene 6530) (P23975 whole entry, looked up): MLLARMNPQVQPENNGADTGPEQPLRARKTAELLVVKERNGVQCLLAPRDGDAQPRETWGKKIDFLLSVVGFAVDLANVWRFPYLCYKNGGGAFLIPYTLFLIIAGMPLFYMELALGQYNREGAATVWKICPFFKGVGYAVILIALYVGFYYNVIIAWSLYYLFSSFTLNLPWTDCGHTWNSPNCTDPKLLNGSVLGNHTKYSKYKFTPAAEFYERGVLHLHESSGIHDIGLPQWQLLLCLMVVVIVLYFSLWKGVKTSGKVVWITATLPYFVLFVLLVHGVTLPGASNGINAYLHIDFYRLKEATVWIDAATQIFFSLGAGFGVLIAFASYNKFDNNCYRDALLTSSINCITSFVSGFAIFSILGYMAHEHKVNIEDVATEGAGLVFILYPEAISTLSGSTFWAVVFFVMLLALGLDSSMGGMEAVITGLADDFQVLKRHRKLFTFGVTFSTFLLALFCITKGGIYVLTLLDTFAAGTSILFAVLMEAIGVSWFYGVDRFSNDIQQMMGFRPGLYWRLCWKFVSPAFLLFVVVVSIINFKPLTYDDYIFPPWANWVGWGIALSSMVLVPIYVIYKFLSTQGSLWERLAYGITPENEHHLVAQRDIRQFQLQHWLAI
Sequence of Peroxisome proliferator-activated receptor gamma (Homo sapiens) (P37231 whole entry, looked up): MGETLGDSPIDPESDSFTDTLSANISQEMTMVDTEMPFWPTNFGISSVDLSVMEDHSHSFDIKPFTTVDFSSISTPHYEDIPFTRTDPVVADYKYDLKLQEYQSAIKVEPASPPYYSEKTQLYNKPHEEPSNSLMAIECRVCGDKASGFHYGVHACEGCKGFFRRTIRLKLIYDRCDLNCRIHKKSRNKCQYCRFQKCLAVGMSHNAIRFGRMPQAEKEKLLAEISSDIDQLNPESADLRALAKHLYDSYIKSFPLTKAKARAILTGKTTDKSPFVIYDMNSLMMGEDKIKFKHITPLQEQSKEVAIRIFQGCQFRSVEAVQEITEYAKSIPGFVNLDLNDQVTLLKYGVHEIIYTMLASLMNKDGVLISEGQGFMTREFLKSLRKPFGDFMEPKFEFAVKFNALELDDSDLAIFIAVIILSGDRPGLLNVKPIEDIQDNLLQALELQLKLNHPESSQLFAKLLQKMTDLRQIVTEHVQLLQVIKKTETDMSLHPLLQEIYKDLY
Sequence of Nuclear receptor subfamily 1 group I member 2 (Homo sapiens) (O75469 whole entry, looked up): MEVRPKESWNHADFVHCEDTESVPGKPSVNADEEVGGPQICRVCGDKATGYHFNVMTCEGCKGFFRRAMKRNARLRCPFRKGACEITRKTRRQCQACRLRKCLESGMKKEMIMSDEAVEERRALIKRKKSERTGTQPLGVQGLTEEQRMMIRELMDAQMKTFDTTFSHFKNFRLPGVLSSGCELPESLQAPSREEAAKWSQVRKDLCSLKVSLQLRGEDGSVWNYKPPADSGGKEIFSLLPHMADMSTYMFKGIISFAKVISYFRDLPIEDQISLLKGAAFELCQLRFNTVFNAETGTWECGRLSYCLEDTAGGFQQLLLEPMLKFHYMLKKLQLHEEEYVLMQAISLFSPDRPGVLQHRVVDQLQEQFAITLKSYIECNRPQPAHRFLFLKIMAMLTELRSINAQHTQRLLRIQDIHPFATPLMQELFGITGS

The target in one experiment is Retinoic acid receptor alpha (Homo sapiens) (UniProt P10276). Briefly: NVS_NR_hRARa_Agonist: NovaScreen (NVS) Nuclear Receptor Binding Assay for human Retinoic Acid Alpha Receptor Agonism (RAR) (AID 2283361). The method, boiled down:
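Cell-free TR-FRET binding readout with extracted receptor protein, read 2 hours after dosing; gain-of-signal fitted relative to DMSO. Screened in duplicate at 25 uM, actives then run in concentration-response.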
Turning to `CCCCCCCC[N+](C)(CCCCCCCC)CCCCCCCC`, the half-maximal activity concentration (AC50) (as a rule, the midpoint of the concentration-response curve, whichever way the signal moves) was 4.37 µM (active).

As to `O=S(=O)(O)c1ccccc1C=Cc1ccc(-c2ccc(C=Cc3ccccc3S(=O)(=O)O)cc2)cc1`, the half-maximal activity concentration (AC50) was 12.1 µM (active).

Turning to `CN(C)c1ccc(C(=N)c2ccc(N(C)C)cc2)cc1`, the AC50 is 14.1 µM (active).

The target of another experiment is human Thyroid Receptor Alpha (TRa), THRA (gene 7067) (UniProt P10827). In words: NVS_NR_hTRa_Antagonist: NovaScreen (NVS) Nuclear Receptor Binding Assay for human Thyroid Receptor Alpha Antagonism (TRa) (AID 2283362).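 Note: activity is loss of signal relative to DMSO baseline.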 The procedure, abridged: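 In this biochemical format, receptor protein is dosed with chemical and read after 1 hour via AlphaLISA. Decreases from the DMSO baseline indicate antagonist activity; screening used 25 uM in duplicate before concentration-response confirmation.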
Sequence of human Thyroid Receptor Alpha (TRa), THRA (gene 7067) (P10827 whole entry, looked up): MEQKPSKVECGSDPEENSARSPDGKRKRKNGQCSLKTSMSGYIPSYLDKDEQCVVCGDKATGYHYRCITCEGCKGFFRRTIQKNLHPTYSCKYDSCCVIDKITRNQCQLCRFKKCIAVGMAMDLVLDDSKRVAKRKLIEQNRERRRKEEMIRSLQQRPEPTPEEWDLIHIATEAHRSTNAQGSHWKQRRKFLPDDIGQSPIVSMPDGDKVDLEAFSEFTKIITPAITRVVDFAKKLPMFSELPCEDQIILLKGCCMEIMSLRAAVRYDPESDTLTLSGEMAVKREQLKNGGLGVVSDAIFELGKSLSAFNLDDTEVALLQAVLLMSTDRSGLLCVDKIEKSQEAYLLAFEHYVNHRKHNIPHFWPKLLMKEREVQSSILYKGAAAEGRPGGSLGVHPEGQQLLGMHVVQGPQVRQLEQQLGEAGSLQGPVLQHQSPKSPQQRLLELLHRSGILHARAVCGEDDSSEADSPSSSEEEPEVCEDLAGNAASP
As to `Cc1ccc(N/N=c2\c(=O)cc/c(=N/Nc3ccc(S(=O)(=O)O)cc3)c2=O)c(C)c1`, the AC50 was 18.6 µM (active).

As for `CC/C=C\C/C=C\C/C=C\CCCCCCCC(=O)O`, the compound was classed as inactive.

`O=S1(=O)OC(c2ccc(O)cc2)(c2ccc(O)cc2)c2ccccc21`: the concentration at half-maximal activity (AC50) is 11 µM (active).

Another experiment has as its target Nuclear receptor subfamily 1 group I member 2 (Homo sapiens) (UniProt O75469). Briefly: NVS_NR_hPXR: NovaScreen (NVS) Nuclear Receptor Binding Assay for human Pregnane X Receptor (PXR) (AID 2283365).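 Note: a drop in FRET signal versus DMSO baseline means the compound binds.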 The method, boiled down: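 Read-out: TR-FRET, human PXR, 2 h post-dosing, cell-free. Loss of signal vs DMSO taken as binding activity; 25 uM primary, concentration series secondary.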
As to `Cc1ccc(N/N=c2\c(=O)cc/c(=N/Nc3ccc(S(=O)(=O)O)cc3)c2=O)c(C)c1`, the AC50 was 2.79 µM (active).

With `CC/C=C\C/C=C\C/C=C\CCCCCCCC(=O)O`, the concentration at half-maximal activity (AC50) was 3.05 µM (active).

With `CCCCC(CC)CCC(CC(C)C)OS(=O)(=O)O` (centres undefined), the half-maximal activity concentration (AC50) was 2.49 µM (active).

For `COC(=O)c1c(C)cc(O)c(C)c1O`, the compound was called inactive.

Take `CC(=O)OC(C)C`: the compound was called inactive.

As for `CC(C)C1=CC2=CC[C@@H]3[C@](C)(CCC[C@@]3(C)C(=O)O)[C@H]2CC1`, the AC50 is 16 µM (active).

Regarding `CC(C)c1ccc2c(C(C)C)cc(C(C)C)c(S(=O)(=O)O)c2c1`, the concentration at half-maximal activity (AC50) is 0.393 µM (active).

Consider `CCCCCCCC/C=C\CCCCCCCC(=O)OCCO`, for which the compound was classed as inactive.

On to `O=S1(=O)OC(c2ccc(O)cc2)(c2ccc(O)cc2)c2ccccc21`, for which the compound was called inactive.

For the compound `CCCCC/C=C\C/C=C\CCCCCCCC(=O)OC`, the result was inactive.

For `O=c1cc(-c2ccccc2)oc2ccccc12`, the call was inactive.

As to `CCN(CCC#N)c1ccc(N=Nc2c(Cl)cc([N+](=O)[O-])cc2Cl)cc1`, the concentration at half-maximal activity (AC50) is 0.433 µM (active).

In the case of `Oc1ccc(Cl)cc1Cc1cc(Cl)ccc1O`, the AC50 was 16.8 µM (active).

Regarding `CCCCCCCCCCCCCOP(=O)(O)O`, the result was inactive.

As for `C1CN(SSN2CCOCC2)CCO1`, the call was inactive.

The next experiment concerns the target Peroxisome proliferator-activated receptor gamma (Homo sapiens) (UniProt P37231). In words: NVS_NR_hPPARg: NovaScreen (NVS) Nuclear Receptor Binding Assay for human Peroxisome Proliferator-activated Receptor gamma (PPARg) (AID 2283370). The method, boiled down:
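Extracted receptor protein, cell-free; compound incubated 2 h then fluorescence polarization read. Baseline: DMSO. Actives from 25 uM duplicate screen re-run across concentrations.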
Take `Cc1ccc(N/N=c2\c(=O)cc/c(=N/Nc3ccc(S(=O)(=O)O)cc3)c2=O)c(C)c1`: the AC50 was 16 µM (active).

`CC/C=C\C/C=C\C/C=C\CCCCCCCC(=O)O`: the half-maximal activity concentration (AC50) was 0.00769 µM (active).

`CCCCC(CC)CCC(CC(C)C)OS(=O)(=O)O` (centres undefined): the half-maximal activity concentration (AC50) was 8.17 µM (active) and 6.89 µM (active).

`CCCCCCCCO[C@@H]1O[C@H](CO)[C@@H](O)[C@H](O)[C@H]1O`: the AC50 was 36.5 µM (active).

Regarding `CCCCC/C=C\CCC=O`, the compound was classed as inactive.

In the case of `CC(=O)OC(C)C`, the outcome was inactive.

Take `CC(C)C1=CC2=CC[C@@H]3[C@](C)(CCC[C@@]3(C)C(=O)O)[C@H]2CC1`: the result was inactive.

Turning to `CC(C)c1ccc2c(C(C)C)cc(C(C)C)c(S(=O)(=O)O)c2c1`, the AC50 is 4.01 µM (active).

Turning to `CCCCCCCC/C=C\CCCCCCCC(=O)OCCO`, the compound was classed as inactive.

Turning to `O=S1(=O)OC(c2ccc(O)cc2)(c2ccc(O)cc2)c2ccccc21`, the compound was called inactive.

On to `CCCCC/C=C\C/C=C\CCCCCCCC(=O)OC`, for which the AC50 was 8.81 µM (active) and the call was inactive.

Regarding `O=c1cc(-c2ccccc2)oc2ccccc12`, the compound was classed as inactive.

Consider `CCN(CCC#N)c1ccc(N=Nc2c(Cl)cc([N+](=O)[O-])cc2Cl)cc1`, for which the AC50 was 13.4 µM (active).

In the case of `Oc1ccc(Cl)cc1Cc1cc(Cl)ccc1O`, the AC50 is 25 µM (active).

`CCCCCCCCCCCCCOP(=O)(O)O`: the result was inactive.

For `O=S(=O)(O)c1ccccc1C=Cc1ccc(-c2ccc(C=Cc3ccccc3S(=O)(=O)O)cc2)cc1`, the compound was called inactive.

For `O=C(C(Cl)Cl)N1CCOC12CCCCC2`, the call was inactive.

`CCCCCCCC/C=C\CCCCCCCC(=O)O`: the concentration at half-maximal activity (AC50) is 25 µM (active).

Turning to `CCCCCCCCCCOS(=O)(=O)O`, the AC50 was 15.6 µM (active) and the call was inactive.

For `C1CN(SSN2CCOCC2)CCO1`, the call was inactive.

`CC1=NN(c2cc(S(=O)(=O)O)ccc2Cl)C(=O)C1N=Nc1ccccc1` (centres undefined): the call was inactive.

Another experiment concerns the target human Dopamine Transporter (DAT), SLC6A3 (gene 6531) (UniProt Q01959). In words: NVS_TR_hDAT: NovaScreen (NVS) Transporter Assay for human Dopamine Transporter (DAT) (AID 2283374).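 Note: activity means loss of bound radioligand signal relative to DMSO.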 The method, boiled down:
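Cell-free radioligand displacement binding at human DAT, 1 h after dosing, with filtration and scintillation counting. Primary screen in duplicate at 25 uM, actives then in concentration series. Loss of bound signal versus DMSO scored.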
`c1ccc2c(c1)ccc1ncccc12`: the AC50 was 16.4 µM (active).

With `CCCCC/C=C\C/C=C\CCCCCCCC(=O)OC`, the compound was called inactive.

With `CCCCCCCCCCCCCCCC[N+](C)(C)CC`, the AC50 is 1.82 µM (active).

With `CC(C)=CC1CC(C)CCO1` (centres undefined), the outcome was inactive.

In another experiment the target is human Norepinephrine Transporter (NET), SLC6A2 (gene 6530) (UniProt P23975). In words: NVS_TR_hNET: NovaScreen (NVS) Transporter Assay for human Norepinephrine Transporter (NET) (AID 2283377).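 For AC50: displacement of radioligand from human NET seen as loss of scintillation signal.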 The procedure, abridged:
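Cell-free radioligand binding using CHO-derived membrane protein expressing human NET, read by filter scintillation counting 1 h after dosing; loss of signal vs DMSO. Initial duplicate screen at 25 uM, actives retested in concentration series.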
On to `O=C(Nc1ccccc1SSc1ccccc1NC(=O)c1ccccc1)c1ccccc1`, for which the compound was classed as inactive.

For the compound `c1ccc2c(c1)ccc1ncccc12`, the AC50 was 7.22 µM (active).

`CCCCC/C=C\C/C=C\CCCCCCCC(=O)OC`: the AC50 is 25 µM (active).

For `CCCCCCCCCCCCCCCC[N+](C)(C)CC`, the half-maximal activity concentration (AC50) is 2.32 µM (active).

For the compound `COc1ccc2nc(N)sc2c1`, the AC50 was 9.9 µM (active).

The target of a further experiment is mouse Estrogen Receptor alpha (Era), Esr1 (gene 13982) (UniProt P19785). In words: NVS_NR_mERa: NovaScreen (NVS) Nuclear Receptor Binding Assay for mouse Estrogen Receptor alpha (Era) (AID 2283378).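 Note: hit means loss of bound radioligand signal relative to DMSO.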 The method, boiled down:
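Measurements come from scintillation counting after filtration, taken 18 hours after chemicals were added to a cell-free mouse Era preparation with radioligand. Screening was duplicate at 25 uM, with concurrent positive and negative controls and confirmatory concentration series for actives.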
With `CC/C=C\C/C=C\C/C=C\CCCCCCCC(=O)O`, the compound was classed as inactive.

For the compound `S=C(NC1CCCCC1)NC1CCCCC1`, the compound was classed as inactive.

With `CCCCCCCC[N+](C)(CCCCCCCC)CCCCCCCC`, the concentration at half-maximal activity (AC50) was 0.338 µM (active).

In the case of `CC(C)(c1cc(Br)c(OCCO)c(Br)c1)c1cc(Br)c(OCCO)c(Br)c1`, the outcome was inactive.

As for `CC(=O)OC(C)C`, the result was inactive.

For `CC(C)C1=CC2=CC[C@@H]3[C@](C)(CCC[C@@]3(C)C(=O)O)[C@H]2CC1`, the outcome was inactive.

Take `O=S1(=O)OC(c2ccc(O)cc2)(c2ccc(O)cc2)c2ccccc21`: the AC50 is 20.1 µM (active).

Regarding `CCCCC/C=C\C/C=C\CCCCCCCC(=O)OC`, the compound was called inactive.

For `CCCCCCCCCCCCCOP(=O)(O)O`, the AC50 was 39.4 µM (active).

Regarding `CN(C)c1ccc(C(=N)c2ccc(N(C)C)cc2)cc1`, the compound was called inactive.

For the compound `CCCCCCCC/C=C\CCCCCCCC(=O)O`, the half-maximal activity concentration (AC50) was 35.8 µM (active).
